Measurements taken from ChEMBL document CHEMBL3988442, “University of Dundee, Small-Polar-MMV Screening Library” (2021).
For some assays here: Measured potencies and affinities stand elsewhere.

How the values were obtained:
Design in all cases: scale not given: direction of the effect not stated beside the values
[1] = target: Protein translocase subunit SecA (Escherichia coli (strain K12)) (UniProt P10408); assay: Assay to Identify E. coli SecA ATPase Inhibitors; format: functional; conditions: 30 µM
[2] = target: T1, Ubiquitin-activating enzyme e1, putative (Leishmania donovani (strain BPK282A1)) (UniProt E9BSI1); assay: Leishmania donovani Ubiquitin Activating Enzyme (LdE1); format: functional; conditions: 30 µM
T1 sequence (whole entry): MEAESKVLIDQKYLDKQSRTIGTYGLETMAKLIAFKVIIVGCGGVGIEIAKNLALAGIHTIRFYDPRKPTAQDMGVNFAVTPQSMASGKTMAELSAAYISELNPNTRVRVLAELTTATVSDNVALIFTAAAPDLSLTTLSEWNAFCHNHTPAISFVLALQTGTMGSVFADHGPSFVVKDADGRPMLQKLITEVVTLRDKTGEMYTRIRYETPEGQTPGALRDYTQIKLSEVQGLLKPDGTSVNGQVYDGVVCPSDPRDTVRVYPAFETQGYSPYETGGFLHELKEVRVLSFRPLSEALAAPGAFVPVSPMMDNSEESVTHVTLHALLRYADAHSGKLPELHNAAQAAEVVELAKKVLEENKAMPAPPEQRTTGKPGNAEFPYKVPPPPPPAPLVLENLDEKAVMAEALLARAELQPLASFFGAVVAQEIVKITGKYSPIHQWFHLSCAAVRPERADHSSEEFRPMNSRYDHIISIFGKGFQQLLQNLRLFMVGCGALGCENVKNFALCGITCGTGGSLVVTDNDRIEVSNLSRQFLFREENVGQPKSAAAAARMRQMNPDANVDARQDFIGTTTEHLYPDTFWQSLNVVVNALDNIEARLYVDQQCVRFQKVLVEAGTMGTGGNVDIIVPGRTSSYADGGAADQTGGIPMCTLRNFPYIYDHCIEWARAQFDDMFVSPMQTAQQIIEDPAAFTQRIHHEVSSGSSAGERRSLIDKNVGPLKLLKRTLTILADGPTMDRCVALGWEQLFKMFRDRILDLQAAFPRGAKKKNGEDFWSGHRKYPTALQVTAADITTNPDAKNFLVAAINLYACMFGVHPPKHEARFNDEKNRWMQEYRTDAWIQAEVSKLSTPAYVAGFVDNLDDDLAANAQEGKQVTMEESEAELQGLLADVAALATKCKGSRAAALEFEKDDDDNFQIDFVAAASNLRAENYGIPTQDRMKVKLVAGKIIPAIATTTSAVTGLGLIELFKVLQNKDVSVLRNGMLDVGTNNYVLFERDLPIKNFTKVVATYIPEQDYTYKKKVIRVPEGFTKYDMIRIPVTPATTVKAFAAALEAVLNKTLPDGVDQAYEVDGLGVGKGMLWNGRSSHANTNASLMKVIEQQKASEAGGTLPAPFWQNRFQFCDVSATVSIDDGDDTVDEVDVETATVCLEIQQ

[3] = target: AMP-activated protein kinase, AMPK (Homo sapiens) (UniProt P54646+O43741+P54619+Q9UGJ0+Q9Y478+Q13131+Q9UGI9); assay: AMP-dependent Kinase enzyme assay. An in vitro enzyme assay that detects ADP turnover that is directly proportional to AMPK activity. This uses naive AMPK that is activated during the assay with MK-8722; format: functional; conditions: 30 µM
[4] = target: Sialic acid-binding Ig-like lectin 9 (Homo sapiens) (UniProt Q9Y336); assay: Hs-Siglec9 ALPHAscreen SOP 20170721; conditions: 10 µM
[5] = tested on: Trypanosoma cruzi; assay: Trypanosoma cruzi phosphomannomutase and mannose-1-phosphate guanylyltransferase assay; format: functional; conditions: 10 µM
[6] = target: T2, Arginase-2, mitochondrial (Homo sapiens) (UniProt P78540); assay: in vitro enzyme assay to detect the production of urea directly proportional to the activity of Arginase II; format: functional; conditions: 33.3 µM; note: in the data most compounds retested in dose-response had high values
T2 sequence (whole entry): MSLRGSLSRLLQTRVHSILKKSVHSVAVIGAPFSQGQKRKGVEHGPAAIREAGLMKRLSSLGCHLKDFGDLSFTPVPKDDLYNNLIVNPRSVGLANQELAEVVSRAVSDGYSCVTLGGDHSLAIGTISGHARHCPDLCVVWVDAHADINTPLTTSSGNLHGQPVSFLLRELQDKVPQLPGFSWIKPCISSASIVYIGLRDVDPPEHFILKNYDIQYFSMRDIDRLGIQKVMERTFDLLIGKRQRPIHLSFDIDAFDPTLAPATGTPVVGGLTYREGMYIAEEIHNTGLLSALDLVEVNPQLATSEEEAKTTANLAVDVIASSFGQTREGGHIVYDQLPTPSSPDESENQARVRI

[7] = target: T3, Proteasome subunit beta (Trypanosoma cruzi) (UniProt O96673); assay: Trypanosoma cruzi proteasome chymotrypsin-like activity (TcProtChymo) assay.; note: in the data most compounds retested in dose-response had high values; format: functional; conditions: 9.37 µM
T3 sequence (whole entry): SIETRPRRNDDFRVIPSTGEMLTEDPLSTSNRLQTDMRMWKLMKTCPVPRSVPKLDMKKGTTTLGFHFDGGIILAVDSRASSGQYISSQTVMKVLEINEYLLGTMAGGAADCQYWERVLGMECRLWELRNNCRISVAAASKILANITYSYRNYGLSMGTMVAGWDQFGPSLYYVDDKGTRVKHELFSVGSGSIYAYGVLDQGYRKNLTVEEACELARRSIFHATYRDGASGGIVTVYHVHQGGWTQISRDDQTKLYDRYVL

[8] = species on record: Homo sapiens; assay: To identify inhibition of the IFN signalling (Jak-Stat) pathway via expression of an eGFP reporter gene under the control of an IFN-stimulated response element (ISRE) containing MxA promoter.; format: functional; conditions: 30 µM
[9] = target: T4, Tyrosyl-tRNA synthetase, putative (Trypanosoma cruzi (strain CL Brener)) (UniProt Q4DSP6); assay: Trypanosoma cruzi tyrosyl tRNA synthetase (TcYRS) _High Tyrosine SOP; format: functional; conditions: 30 µM; note: in the data most compounds retested in dose-response had high values
T4 sequence (whole entry): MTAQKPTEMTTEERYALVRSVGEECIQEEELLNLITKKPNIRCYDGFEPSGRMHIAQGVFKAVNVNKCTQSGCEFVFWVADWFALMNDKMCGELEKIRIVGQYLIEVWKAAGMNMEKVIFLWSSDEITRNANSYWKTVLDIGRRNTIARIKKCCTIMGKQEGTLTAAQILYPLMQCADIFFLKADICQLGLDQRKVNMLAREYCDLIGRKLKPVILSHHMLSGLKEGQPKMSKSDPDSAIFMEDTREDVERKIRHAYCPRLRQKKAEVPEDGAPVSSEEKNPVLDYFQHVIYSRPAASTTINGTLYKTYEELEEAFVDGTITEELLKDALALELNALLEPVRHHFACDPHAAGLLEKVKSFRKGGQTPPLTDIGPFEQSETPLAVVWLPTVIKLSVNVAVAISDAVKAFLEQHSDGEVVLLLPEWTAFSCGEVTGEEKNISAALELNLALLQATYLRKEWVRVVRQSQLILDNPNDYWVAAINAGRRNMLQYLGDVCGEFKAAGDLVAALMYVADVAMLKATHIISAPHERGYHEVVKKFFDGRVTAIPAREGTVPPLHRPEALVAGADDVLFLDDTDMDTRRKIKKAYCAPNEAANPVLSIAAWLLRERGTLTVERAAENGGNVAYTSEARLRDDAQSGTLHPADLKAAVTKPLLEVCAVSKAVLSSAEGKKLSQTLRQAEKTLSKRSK

[10] = target: T4, Tyrosyl-tRNA synthetase, putative (Trypanosoma cruzi (strain CL Brener)); assay: Trypanosoma cruzi tyrosyl tRNA synthetase (TcYRS) SOP; format: functional; conditions: 30 µM
[11] = target: Chromo domain-containing protein 1 (Saccharomyces cerevisiae (strain ATCC 204508 / S288c) (Baker's yeast)) (UniProt P32657); assay: ScCHD-1 Enzyme Inhibition Assay; format: functional; conditions: 30 µM; note: in the data most compounds retested in dose-response had high values
Chromo domain-containing protein 1 (Saccharomyces cerevisiae (strain ATCC 204508 / S288c) (Baker's yeast)), sequence (P32657 whole entry, the tested form may be a part): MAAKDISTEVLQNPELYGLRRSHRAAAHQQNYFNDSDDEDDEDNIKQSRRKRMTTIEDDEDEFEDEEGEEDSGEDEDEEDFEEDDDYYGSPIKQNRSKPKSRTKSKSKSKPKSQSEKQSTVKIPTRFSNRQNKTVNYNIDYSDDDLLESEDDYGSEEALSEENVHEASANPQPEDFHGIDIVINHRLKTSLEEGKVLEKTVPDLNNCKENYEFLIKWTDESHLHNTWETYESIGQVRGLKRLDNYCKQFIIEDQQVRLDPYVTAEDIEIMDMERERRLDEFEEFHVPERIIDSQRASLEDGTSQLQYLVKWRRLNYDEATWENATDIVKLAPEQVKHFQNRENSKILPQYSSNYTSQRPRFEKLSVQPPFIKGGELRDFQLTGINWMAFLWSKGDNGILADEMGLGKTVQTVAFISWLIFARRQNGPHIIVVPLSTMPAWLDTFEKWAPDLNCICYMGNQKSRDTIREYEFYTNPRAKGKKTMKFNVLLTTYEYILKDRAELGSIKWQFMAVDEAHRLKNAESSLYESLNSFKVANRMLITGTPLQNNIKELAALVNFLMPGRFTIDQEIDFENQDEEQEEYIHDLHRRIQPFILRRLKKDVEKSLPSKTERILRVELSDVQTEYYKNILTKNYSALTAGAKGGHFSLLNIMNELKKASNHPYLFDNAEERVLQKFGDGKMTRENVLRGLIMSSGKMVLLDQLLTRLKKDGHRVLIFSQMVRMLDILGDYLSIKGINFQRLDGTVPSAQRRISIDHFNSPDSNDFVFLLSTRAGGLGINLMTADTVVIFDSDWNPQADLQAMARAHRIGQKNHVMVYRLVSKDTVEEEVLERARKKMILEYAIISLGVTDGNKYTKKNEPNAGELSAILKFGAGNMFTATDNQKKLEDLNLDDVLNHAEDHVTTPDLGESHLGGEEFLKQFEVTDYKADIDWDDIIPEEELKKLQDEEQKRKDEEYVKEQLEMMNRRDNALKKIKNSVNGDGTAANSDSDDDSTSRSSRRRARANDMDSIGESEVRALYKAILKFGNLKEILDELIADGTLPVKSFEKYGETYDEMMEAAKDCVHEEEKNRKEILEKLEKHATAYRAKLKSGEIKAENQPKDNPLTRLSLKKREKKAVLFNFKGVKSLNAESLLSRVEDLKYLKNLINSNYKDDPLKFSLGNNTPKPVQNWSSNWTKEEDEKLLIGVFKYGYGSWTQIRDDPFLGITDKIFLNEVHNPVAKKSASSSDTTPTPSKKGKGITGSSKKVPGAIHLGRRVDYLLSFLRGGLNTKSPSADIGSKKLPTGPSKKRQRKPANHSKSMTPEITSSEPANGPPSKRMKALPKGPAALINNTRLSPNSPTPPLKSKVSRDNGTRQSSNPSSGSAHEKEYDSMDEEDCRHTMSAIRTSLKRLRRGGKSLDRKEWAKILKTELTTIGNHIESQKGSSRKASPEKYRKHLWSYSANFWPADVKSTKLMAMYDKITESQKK

Protein translocase subunit SecA (Escherichia coli (strain K12)), sequence (P10408 whole entry): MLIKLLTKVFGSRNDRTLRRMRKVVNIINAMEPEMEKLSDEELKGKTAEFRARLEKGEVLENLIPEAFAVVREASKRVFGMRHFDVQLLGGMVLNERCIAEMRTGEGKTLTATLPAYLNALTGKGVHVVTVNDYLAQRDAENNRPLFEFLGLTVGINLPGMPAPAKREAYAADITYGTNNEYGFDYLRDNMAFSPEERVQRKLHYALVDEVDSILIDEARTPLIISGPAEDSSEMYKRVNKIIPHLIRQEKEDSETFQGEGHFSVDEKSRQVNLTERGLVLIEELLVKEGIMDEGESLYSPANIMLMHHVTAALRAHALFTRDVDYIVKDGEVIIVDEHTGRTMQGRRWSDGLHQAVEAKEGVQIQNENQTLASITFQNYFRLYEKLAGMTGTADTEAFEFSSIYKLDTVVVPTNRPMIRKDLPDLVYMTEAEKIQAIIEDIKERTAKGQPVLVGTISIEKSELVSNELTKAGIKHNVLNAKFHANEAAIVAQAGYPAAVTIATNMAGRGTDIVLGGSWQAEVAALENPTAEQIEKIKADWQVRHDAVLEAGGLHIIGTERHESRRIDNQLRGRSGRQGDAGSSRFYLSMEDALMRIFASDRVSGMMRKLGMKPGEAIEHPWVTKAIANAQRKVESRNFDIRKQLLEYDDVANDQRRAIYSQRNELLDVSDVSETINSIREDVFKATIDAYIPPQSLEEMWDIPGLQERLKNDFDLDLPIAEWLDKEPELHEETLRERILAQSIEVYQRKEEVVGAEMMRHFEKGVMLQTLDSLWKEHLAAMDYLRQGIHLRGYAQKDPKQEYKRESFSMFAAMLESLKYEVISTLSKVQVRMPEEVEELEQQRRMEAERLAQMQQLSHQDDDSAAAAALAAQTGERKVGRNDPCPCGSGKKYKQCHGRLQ
Sialic acid-binding Ig-like lectin 9 (Homo sapiens), sequence (Q9Y336 whole entry): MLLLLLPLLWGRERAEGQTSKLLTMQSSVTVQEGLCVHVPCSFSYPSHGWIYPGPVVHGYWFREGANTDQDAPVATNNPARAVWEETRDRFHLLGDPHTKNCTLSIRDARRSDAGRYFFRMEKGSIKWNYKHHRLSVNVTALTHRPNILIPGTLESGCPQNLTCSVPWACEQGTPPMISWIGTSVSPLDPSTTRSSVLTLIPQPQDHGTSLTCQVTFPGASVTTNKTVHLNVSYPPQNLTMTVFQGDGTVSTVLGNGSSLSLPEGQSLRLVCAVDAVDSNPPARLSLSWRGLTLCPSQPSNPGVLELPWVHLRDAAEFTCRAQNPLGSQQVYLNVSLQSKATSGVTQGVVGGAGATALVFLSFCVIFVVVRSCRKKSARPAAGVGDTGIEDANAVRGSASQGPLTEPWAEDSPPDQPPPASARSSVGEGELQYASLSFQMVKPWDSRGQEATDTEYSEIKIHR

Row | Compound | Percent Effect [1] | Percent Effect [2] | Percent Effect [3] | Percent Effect [4] | Percent Effect [5] | Percent Effect [6] | Percent Effect [7] | Percent Effect [8] | Percent Effect [9] | Percent Effect [10] | Percent Effect [11]
1 | Cc1noc2ncc(C(=O)N3CCCC3c3ccncc3)cc12 (configuration not stated) | -7.65% | 20.2% | -6.44% | 0.762% | 10.1% | -3.42% | 17.4% | 21.9% | 5.42% | 24.1% | -9.53%
2 | CCC1CN(CCC(=O)N(C)C)CCN1CCOC (configuration not stated) | -1.46% | 16.2% | -11.9% | 3.32% | 2.74% | -0.401% | 5.04% | -13.9% | 8.37% | 25.9% | -3.8%
3 | Cc1nsc(NC(=O)N2CCC(C(C)(C)O)CC2)n1 | 1.56% | 5.41% | -3.48% | -1.81% | -8.11% | 1.74% | 14.2% | 5.12% | 1.07% | 6.17% | -3.72%
4 | c1ccc(Cn2cc3c(n2)C(CNCc2ccco2)OCC3)nc1 (configuration not stated) | -3.96% | 2.7% | 0.188% | 3.43% | -4.49% | 4.17% | 2.79% | -8.58% | 4.95% | 11% | -1.79%
5 | Cc1nn(C)c(N(C)C)c1CNCc1ccccc1CN(C)C | -1.22% | 24.1% | -13.2% | -7.18% | -1.54% | -6.24% | 15.9% | -0.0229% | 1.04% | 2.53% | -30.7%
6 | Cc1ccc(F)cc1S(=O)(=O)N(C)CC(N)=O | -2.13% | 11% | -2.95% | 2.8% | -1.19% | -2.79% | 14.8% | -1.31% | 9.38% | 16.1% | -0.907%
7 | Cc1nc(C)n(CC2CCCN(Cc3ccc(C(N)=O)cc3)C2)n1 (configuration not stated) | -2.97% | 5.2% | 2.61% | -0.0393% | -0.294% | -3.58% | 5.58% | 5.79% | 4.76% | 11.8% | -14.8%
8 | C[C@H]1C[C@@H]2CCN(C(=O)c3ccncn3)C[C@H]2O1 | -5.91% | 0% | -1.04% | -0.649% | 1.56% | 2.08% | 1.27% | -2.6% | 5.94% | 8.54% | -3.12%
9 | CC(C)n1ccnc1C1CCN(Cc2ccc(Cl)c(F)c2)CC1 | -4.75% | 5.2% | 1.93% | 15.3% | 0.885% | -4.14% | 12.5% | 18.3% | 6.45% | 8.64% | 0.763%
10 | Cc1ccc2c(n1)N(CCn1cccn1)CCN(C(=O)NC1CC1)C2 | -4.03% | 10.8% | -7.12% | 26.1% | 6.55% | -1.24% | 18.1% | -2.83% | 5.38% | 16.1% | -4.31%
11 | CNc1cc2c(nn1)CCN(C(=O)C1CCCc3ccccc31)C2 (configuration not stated) | -1.49% | 7.59% | -8.51% | 1.73% | -4.44% | 4.18% | -2.38% | 8.64% | 5.42% | 3.8% | -3.47%
12 | Cc1ncc2c(n1)CN(Cc1nnc(Cc3ccccc3)o1)CC2 | -2.29% | 24.3% | -11.8% | 1.92% | 5.66% | 4.99% | 13.8% | -0.54% | 29.7% | 28.1% | -9.78%
13 | Cc1nc(C2CCCN(C(=O)c3ccc(OCC4CC4)cc3)C2)no1 (configuration not stated) | -11% | 15.8% | -2.79% | 21.9% | 10.9% | 3.24% | 7.19% | 0.288% | 5.42% | 25.9% | -8.85%
14 | CC(C)Nc1ccc2nc(C3CCN(C(C)C)CC3)nn2c1 | -0.345% | 8.11% | -95.9% | -2.89% | 3.91% | 26.2% | 8.54% | 7.24% | 10.9% | 8.54% | -1.81%
15 | OCCn1cc(CN2CCN(CCOc3ccccc3)CC2)cn1 | -4.31% | 8.11% | -1.96% | 0.413% | -4.36% | 1.29% | 11.3% | 3.13% | 2.97% | 3.66% | -2.48%
16 | COCCN1C[C@@H]2CN(Cc3cccc(F)c3)CCC[C@]2(C(=O)O)C1 | -4.38% | 0% | 0.729% | -3.33% | -4.24% | 1.94% | 8.53% | 3.04% | -2.12% | -1.28% | -7.5%
17 | CS(=O)(=O)NCCNC(=O)C1(c2cccc(Cl)c2)CC1 | -0.857% | 9.72% | -4.76% | 1.31% | 1.07% | 20.8% | 10.9% | -17.9% | 3.16% | 7.69% | -4.91%
18 | CCN(CC)C(=O)CCNC(=O)Cc1nc(-c2ccco2)oc1C | -7.31% | -2.67% | -3.57% | -1.71% | -5.75% | -0.521% | 17.3% | -3.68% | -1.64% | 3.7% | -7.39%
19 | CCOCC1CN(C)Cc2cnn(CC3CCCC3)c21 (configuration not stated) | 0.927% | 5.48% | 0.312% | 7.92% | 7.14% | 2% | 9.68% | -29.3% | 7.29% | 11.1% | -3.7%
20 | OCC1CCCN1c1cc(NCCNc2ccccn2)ncn1 (configuration not stated) | -3.44% | 5.48% | -4.46% | -5.01% | 1.18% | 3.64% | 20.4% | 22.1% | 2.15% | 10% | -7.12%
21 | CNC(=O)c1cccc(C2CNCCN2C(C)=O)c1 (configuration not stated) | 0.479% | 14.9% | 9.34% | -6.16% | -4.15% | -0.232% | 10.6% | 19.3% | 2.15% | 3.9% | -8.27%
22 | COC(=O)c1ccc(N2CCN(CCC(=O)NC(N)=O)C(C)C2)cc1 (configuration not stated) | -5.21% | 15.8% | -4.81% | 0.77% | -5.51% | -0.719% | -2.45% | 5.46% | 5.42% | 13.6% | 2.67%
